The list is not random: actives were taken first. Their share in the collection is about 5.4%.
CtBP-E1A blk = CtBP/E1A binding inhibition; AlphaScreen GST-E1A/His-CtBP binding, 1536-well; hits give low values; activity change, % (no concentration beside the values); 0.49% of 340,000 active; in the data active = activity change below about -65%; inconclusive = mostly about -30% to -63%
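Steps: dispense buffer (Tris pH 8.0, NaCl 300 mM, TCEP 1 mM, BSA, Tween 20); add 5X protein mix (GST-E1A, His-CtBP, 125 nM each); pin 23 nL compound; 2 h at 37 °C, dark; add 5X beads (50 ug/mL); 1 h; read.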
Gal4-VP16 FLuc = Gal4-VP16 reporter inhibition counter-screen; Drosophila S2 Gal4-VP16 UAS-luciferase, luminescence, 20 h; Potency, µM (titrated, usually from 53.6 µM), most hits filed as inhibitors; 3.5% of 310,000 active;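 also: Gal4-VP16 expression switched on by copper sulfate through the metallothionein promoter; nearly all actives have a fitted effect of over 50% in size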
Six1-Eya2 blk = Six1/Eya2 interaction inhibition; AlphaScreen GST-Six1/His-Eya2 binding, biochemical; hits give low values; activity change, % (test concentration not listed); Q15475+O00167; 0.56% of 360,000 active; in the data active = activity change below about -65%; inconclusive = mostly about -30% to -63%
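GST-Six1 + His-Eya2 (5X stock: 250/500 nM); Tris pH 8.0, 300 mM NaCl, 0.05% BSA, 0.02% Tween 20; GSH donor/Ni acceptor beads; 1 h 37 °C dark; AlphaScreen readout.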
p53 reactivation = re-activators of mutant p53 | H1299 p53-A138V BP100-luciferase reporter, luminescence, 24 h | Potency, µM (titrated, usually from 92.2 µM), most hits filed as activators | 0.063% of 320,000 active | AID 504706; also: nearly all actives have a fitted effect of over 45% in size
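H1299 (p53-null), stable ts p53-A138V + BP100-Luc; 1000 cells/well, Opti-MEM/10% FBS; cpd 4 pt, 1:5; 24 h, 37 deg C, 5% CO2; detection reagent 10 min RT; luminescence.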
RORg inh = inhibitors of mouse ROR gamma transcriptional activity | 5.4% of 310,000 active | AID 2551 | Drosophila S2 Gal4-RORgamma UAS-luciferase reporter, 20 h | P51450 | Potency, µM (titrated, usually from 53.6 µM), actives largely listed as inhibitors; also: nearly all actives have a fitted effect of over 60% in size
Target sequence (P51450 whole entry, looked up, the tested form may be a part): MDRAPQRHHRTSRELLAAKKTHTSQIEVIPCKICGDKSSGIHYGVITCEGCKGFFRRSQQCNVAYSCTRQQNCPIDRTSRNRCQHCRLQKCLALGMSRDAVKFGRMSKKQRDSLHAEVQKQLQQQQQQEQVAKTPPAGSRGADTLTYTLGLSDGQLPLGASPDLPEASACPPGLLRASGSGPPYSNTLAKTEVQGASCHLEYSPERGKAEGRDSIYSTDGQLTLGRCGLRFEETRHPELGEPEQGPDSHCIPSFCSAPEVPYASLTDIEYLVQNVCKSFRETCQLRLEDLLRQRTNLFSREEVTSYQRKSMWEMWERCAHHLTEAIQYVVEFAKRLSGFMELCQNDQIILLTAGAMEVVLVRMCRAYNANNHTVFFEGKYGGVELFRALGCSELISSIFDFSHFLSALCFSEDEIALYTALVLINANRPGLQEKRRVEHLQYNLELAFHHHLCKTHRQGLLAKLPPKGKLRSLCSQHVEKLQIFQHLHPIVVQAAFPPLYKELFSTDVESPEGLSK
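Stably transfected Drosophila Schneider cells are the test system, with ROR gamma fused to Gal4 and luciferase under UAS control; luminescence is read after 20 hr of 700 uM copper sulfate induction at ambient temperature.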
Numbers stand for hits; - = inactive; ? = inconclusive; . = no result given; [ ] = dose if it differs, or a comment. Unless noted, calls follow the shape of the dose curve; as a rule, active = well fitted curve in the direction sought with a large enough effect; inconclusive = small, poorly fitted or top-dose-only effect, or another doubt; inactive = no such curve, though single readings can be large; an effect the other way counts as inactive or inconclusive.

SMILES	CtBP-E1A blk	Gal4-VP16 FLuc	Six1-Eya2 blk	p53 reactivation	RORg inh
COc1ccccc1N1C(C)=CC(=C(C#N)c2nc3ccccc3s2)C=C1C	-	?	-	?	7.08µM
CC[C@H](C)[C@H](NC(=O)[C@H](CCCNC(=N)N)NC(=O)[C@@H](NC(=O)[C@H](CCCNC(=N)N)NC(=O)[C@H](CCCCN)NC(=O)[C@H](CCCNC(=N)N)NC(=O)[C@@H](NC(=O)[C@H](CC(N)=O)NC(=O)[C@@H](N)CS)[C@@H](C)O)[C@@H](C)CC)C(=O)N[C@@H](CCC(N)=O)C(=O)N[C@@H](CCCNC(=N)N)C(=O)NCC(=O)N1CCC[C@H]1C(=O)NCC(=O)N[C@@H](CCCNC(=N)N)C(=O)N[C@@H](C)C(=O)N[C@@H](Cc1ccccc1)C(=O)N[C@H](C(=O)N[C@H](C(=O)N[C@H](C(=O)NCC(=O)N[C@@H](CCCCN)C(=O)O)[C@@H](C)CC)[C@@H](C)O)C(C)C	.	-	.	.	-
CC(=O)N1CCC2(CCN(Cc3ccncc3)CC2)CC1	.	-	.	.	-
O=C(CCSc1ccccn1)c1ccccc1	-	?	-	-	20µM
O=C(Nc1nncs1)C1COc2ccccc2O1 (configuration not stated)	-	-	-	-	-
CSc1nc(-c2ccc(C)cc2)nc(C(Cl)Cl)n1	-	-	-	-	?
Cc1cc(C)c(-c2cc([C@H](C)O/N=C3/[C@H]4OC4[C@@H](O)[C@H]4[C@H]3CCn3c(=O)n(-c5ccccc5)c(=O)n34)on2)c(C)c1 (some centres not stated)	.	-[10 µM]	.	.	-[10 µM]
CCOC(=O)c1ccc(N=c2sc(C(=O)OC)cc(=O)n2Cc2ccco2)cc1	-	8.91µM	-	-	?
Cc1ccc(C(=O)Nc2ccc3nc(C)sc3c2)s1	-	-	-	?	?
Cc1ccc(C(=O)N2CCN(c3ccc(NC(=S)NC(=O)Cc4ccccc4)cc3)CC2)cc1	-	8.9µM	-	-	5.6µM
Cc1cccc(NC(=O)CCC(=O)N/N=C/c2ccc(O)cc2O)c1	-84	-	?	-	-
NC(=S)NNc1ccc(Cl)c(Cl)c1	.	10µM	-	-	6.3µM
Cn1c(-c2ccc(Br)o2)nc2ccccc21	-	-	-	.	-
Cc1cc(OC(=O)c2ccccc2C(F)(F)F)c([N+](=O)[O-])c(=O)[nH]1	-	-	-	-	-
CC(C)N(Cc1nc(-c2ccc3c(c2)OCO3)no1)Cc1nccn1C	.	-	-	-	14.1µM
CC(=NNC(=S)N1CC2CCC(CC2)C1)c1ccccn1	-	.	-	.	.
S=C(N/N=C/c1ccco1)NC1CC2CCC1C2 (configuration not stated)	-	2.24µM	-	-	0.562µM
Cc1nc2ccccn2c1C(=O)N/N=C/c1cc(C)n(-c2ccc(Cl)cc2)c1C	-	13µM	-	-	20µM
COc1cc(OC)c2c(c1C(CCN1CCCC(C)C1)c1ccc(N(C)C)cc1)OC(=O)CC2c1ccc(N(C)C)cc1 (configuration not stated)	.	-	.	.	-
O=C(CCn1cccc1)N1CCc2ccccc21	-	-	-	?	-
CN(C)S(=O)(=O)c1ccc(S(=O)(=O)NCc2ccc3c(c2)OCO3)cc1	-	-	-	.	-
CC1(NC(=O)Nc2cc([N+](=O)[O-])ccc2O)CCS(=O)(=O)C1 (configuration not stated)	-	.	-	-	.
Cc1cccc(NCC(=O)N/N=C\c2ccc[nH]2)c1	-	?	-	-	8.91µM
Cc1ccc(N2C(=O)C3C4C=CC(CNC(=S)N5CCN(c6ccccc6)CC5)(O4)C3C2=O)cc1 (configuration not stated)	.	?	-	-	10µM
CC1(C)CC2(C)CC(=O)C1C(C(=O)O)C2C(=O)O (configuration not stated)	-	.	-	.	.
SMILES	CtBP-E1A blk	Gal4-VP16 FLuc	Six1-Eya2 blk	p53 reactivation	RORg inh
COc1ccc(CC(NC(C)=O)C(=O)NC2CCN(C(=O)C3CCCCC3)CC2)cc1OC (configuration not stated)	-	-	-	-	-
Cc1cc(C(=O)N/N=C/c2sc(N3CCOCC3)nc2-c2ccccc2)c(C)o1	-	-	-	-	?
COc1ccccc1NC(=O)/C=C\c1ccco1	-	?	-	?	-
COc1cc(C(=O)NCc2ccccc2)cc(Br)c1OC	-	-	-	-	-
COc1ccc2c(c1)C(=O)[C@H](OC(=O)Nc1ccc(OC(F)F)cc1)[C@@H](c1ccc(OC)c(Br)c1)O2	.	-	.	.	-
O=S(=O)(NCCSc1ccccn1)c1ccc(Br)cc1	-	11.2µM	-	-	8.91µM
N/C(=N\OC(=O)c1cc(Cl)ccc1Cl)c1ccccn1	-	14µM	-	-	-
CCCNC(=O)C(=O)NCCC1=CCCCC1	-	-	-	-	-
CCOC(=O)C(=O)N(Nc1ccccc1C)c1ccccc1C	.	?	-	-	2.8µM
O=C(CSc1ccc(-c2ccccn2)nn1)N1CCCC1	-	-[10 µM]	-92	-	-
CCN(CC)c1ccc(/C=C2\C(=O)c3ccc(C(=O)O)cc3C2=O)cc1	-	10µM	-	?	11µM
Cc1ncc(CO)c(/C=N/NC(=O)c2cc3c(s2)CCCC3)c1O	.	-	-88	-	10µM
O=C(Nc1ccc(Cl)cc1Cl)c1ccc2ncsc2c1	-	?	-	-	-
CCN(CC)S(=O)(=O)c1ccc2[nH]cc(C(=O)NCCN3CCCCCC3)c(=O)c2c1	-	-	-	-	-
CCCCCC(=O)/C=C/C=C\CCCCCCCC(=O)O	.	-	.	.	-
COc1ccccc1NC(=S)NCc1cccs1	-	-	-	-	?
COc1ccc(OC)c(S(=O)(=O)NC(=O)C2(C)CCN2C(=O)Cc2ccccc2Cl)c1 (configuration not stated)	-	.	-	.	.
COc1cc2c(cc1[N+](=O)[O-])-c1ccc([N+](=O)[O-])cc1C2=NNC(N)=S	?	.	-72.5	.	.
CSc1cccc(NC(=S)N(Cc2ccc(C)cc2)Cc2ccccn2)c1	-	-	-	-	13µM
O=C(CNS(=O)(=O)c1ccc([N+](=O)[O-])cc1)N/N=C/c1ccc(O)cc1O	?	-	-73	-	-
N#Cc1cccc(NC(=O)CSc2nnc(-c3n[nH]c4ccccc34)o2)c1	-87	-	-	?	-
CN(CC(=O)Nc1cccc(F)c1)C(=O)c1ccc(S(=O)(=O)N2CCCC2)cc1	-	.	-	-	.
COC(=O)C1=CO[C@@H](C)[C@@H]2CN3CCc4c([nH]c5ccccc45)[C@@H]3C[C@H]12	.	-	.	.	-
CC(C)(C)c1nn(-c2ccccc2)c2[nH]c(=O)c(CNc3ccc4c(c3)OCCO4)cc12	-	-	?	-	?
Cc1nc(NC(=O)c2cccc(Cl)c2)sc1C(=O)N1CCCCC1	.	-	-	-	-
SMILES	CtBP-E1A blk	Gal4-VP16 FLuc	Six1-Eya2 blk	p53 reactivation	RORg inh
CCCCCCCN	.	-	.	.	-
Cc1ccc(-n2c(-c3ccco3)n[nH]c2=S)cc1	-	?	-	-	11µM
O=c1c2cc(Cl)ccc2[nH]c(=S)n1Cc1ccco1	-	5.62µM	-	-	2.24µM
O=C(Nc1cccc(Cl)c1)Nc1nc(-c2ccccc2)cs1	-	-	-	-	-
Cc1csc(NC(=O)c2cnc3ccccc3n2)n1	-	?	-	-	11µM
COc1cc2c(cc1NC(=S)NC(=O)/C=C/c1ccc(OC)c(OC)c1)oc1ccccc12	-	-	-	-	-

Source: PubChem (National Center for Advancing Translational Sciences (NCATS))
